Source: the supplement of paper PMC6992640
± gives the standard deviation of the averaged measurements.

Columns and labels:
Assay in all cases: cell viability (% of vehicle); higher = less cytotoxic
[1] = test system: HCI01 (cells of a triple-negative basal-like breast cancer xenograft); conditions: 1 µM; 72 h
[2] = test system: UCD52 (cells of a triple-negative basal-like breast cancer xenograft); conditions: 1 µM; 72 h
[3] = test system: WHIM2 (cells of a triple-negative basal-like breast cancer xenograft); conditions: 1 µM; 72 h
[4] = test system: WHIM30 (cells of a triple-negative basal-like breast cancer xenograft); conditions: 1 µM; 72 h
[5] = test system: HCI01; conditions: 10 µM; 72 h
[6] = test system: HCI03 (cells of an ER-positive luminal breast cancer xenograft); conditions: 10 µM; 72 h
[7] = test system: HCI09 (cells of a triple-negative luminal androgen receptor type breast cancer xenograft); conditions: 10 µM; 72 h
[8] = test system: HCI11 (cells of an ER-positive luminal breast cancer xenograft); conditions: 10 µM; 72 h
[9] = test system: HCI13 (cells of an ER-positive luminal breast cancer xenograft); conditions: 10 µM; 72 h
[10] = test system: HCI16 (cells of a triple-negative basal-like breast cancer xenograft); conditions: 10 µM; 72 h
[11] = test system: UCD52; conditions: 10 µM; 72 h
[12] = test system: WHIM2; conditions: 10 µM; 72 h
[13] = test system: WHIM30; conditions: 10 µM; 72 h

Q: Which cell viability [1] does the source give for CCC(=C(c1ccccc1)c1ccc(OCCN(C)C)cc1)c1ccccc1.O=C(O)CC(O)(CC(=O)O)C(=O)O [Tamoxifen Citrate] here?
A: 111

Q: What about the cell viability [2] of the same compound?
A: 101

Q: And the cell viability [3]?
A: 86.2

Q: What about the cell viability [4] of the same compound?
A: 99.9

Q: What about the cell viability [5] of the same compound?
A: 74 ± 57

Q: What about the cell viability [6] of the same compound?
A: 78.8

Q: And the cell viability [7]?
A: 28.1 ± 6

Q: What about the cell viability [8] of the same compound?
A: 96.5

Q: And the cell viability [9]?
A: 37.6 ± 3.9

Q: What about the cell viability [10] of the same compound?
A: 59.7

Q: And the cell viability [11]?
A: 34.5 ± 0.98

Q: And the cell viability [12]?
A: 42.4 ± 7.6

Q: What about the cell viability [13] of the same compound?
A: 104 ± 7.1

Q: Which cell viability [1] does the source give for CN1CCN(c2ccc(C(=O)/N=c3\[nH][nH]c4ccc(Cc5cc(F)cc(F)c5)cc34)c(NC3CCOCC3)c2)CC1 [Entrectinib] here?
A: 92.3

Q: What about the cell viability [2] of the same compound?
A: 72.6

Q: And the cell viability [3]?
A: 81.7

Q: What about the cell viability [4] of the same compound?
A: 71.9

Q: What about the cell viability [5] of the same compound?
A: 28.2 ± 2.5

Q: What about the cell viability [6] of the same compound?
A: 59.8

Q: And the cell viability [7]?
A: 22.8 ± 0.65

Q: And the cell viability [8]?
A: 48.9

Q: What about the cell viability [9] of the same compound?
A: 41 ± 5.5

Q: And the cell viability [10]?
A: 58.5

Q: What about the cell viability [11] of the same compound?
A: 36.98 ± 0.05

Q: And the cell viability [12]?
A: 42.6 ± 4.1

Q: What about the cell viability [13] of the same compound?
A: 41.8 ± 12

Q: With CCOc1nc2cccc(C(=O)OC(C)OC(=O)OC3CCCCC3)c2n1Cc1ccc(-c2ccccc2-c2nn[nH]n2)cc1 (stereo not given) [Candesartan Cilexetil] as the compound, how does the cell viability [1] read?
A: 88.5

Q: What about the cell viability [2] of the same compound?
A: 97.3

Q: What about the cell viability [3] of the same compound?
A: 106

Q: And the cell viability [4]?
A: 99.7

Q: And the cell viability [5]?
A: 18.1 ± 12

Q: And the cell viability [6]?
A: 94.5

Q: What about the cell viability [7] of the same compound?
A: 18.3 ± 4.6

Q: What about the cell viability [8] of the same compound?
A: 72.3

Q: And the cell viability [9]?
A: 47.71 ± 0.052

Q: And the cell viability [10]?
A: 75.3

Q: What about the cell viability [11] of the same compound?
A: 74.3 ± 16

Q: And the cell viability [12]?
A: 37.6 ± 6.6

Q: And the cell viability [13]?
A: 128 ± 5.3

Q: Cl.Cl.Fc1ccc(C(c2ccc(F)cc2)N2CCN(CC=Cc3ccccc3)CC2)cc1 [Flunarizine 2HCl] was tested. Which cell viability [1] did it give?
A: 106

Q: What about the cell viability [2] of the same compound?
A: 94.1

Q: And the cell viability [3]?
A: 101

Q: And the cell viability [4]?
A: 88.9

Q: What about the cell viability [5] of the same compound?
A: 106 ± 20

Q: What about the cell viability [6] of the same compound?
A: 82.4

Q: What about the cell viability [7] of the same compound?
A: 82.2 ± 42

Q: And the cell viability [8]?
A: 96.5

Q: What about the cell viability [9] of the same compound?
A: 75.4 ± 9.1

Q: And the cell viability [10]?
A: 106

Q: What about the cell viability [11] of the same compound?
A: 46.7 ± 2.5

Q: What about the cell viability [12] of the same compound?
A: 38.9 ± 12

Q: And the cell viability [13]?
A: 87.3 ± 8.5

Q: What does the source list for Cl.Clc1ccccc1CN1CCc2sccc2C1 [Ticlopidine HCl]?
A: cell viability [1]: 99.4; cell viability [2]: 97.4; cell viability [3]: 99.6; cell viability [4]: 91.9; cell viability [5]: 56.5 ± 32; cell viability [6]: 108; cell viability [7]: 82 ± 2.9; cell viability [8]: 91.6; cell viability [9]: 108 ± 34; cell viability [10]: 97.2; cell viability [11]: 62.5 ± 2.4; cell viability [12]: 82.5 ± 24; cell viability [13]: 89.7 ± 5.6

Q: CCCCCOc1ccc(-c2ccc(-c3ccc(C(=O)N[C@H]4C[C@@H](O)[C@@H](O)NC(=O)[C@@H]5[C@@H](O)[C@@H](C)CN5C(=O)[C@H]([C@@H](C)O)NC(=O)[C@H]([C@H](O)[C@@H](O)c5ccc(O)cc5)NC(=O)[C@@H]5C[C@@H](O)CN5C(=O)[C@H]([C@@H](C)O)NC4=O)cc3)cc2)cc1 [Anidulafungin] was tested. Which cell viability [1] did it give?
A: 100

Q: What about the cell viability [2] of the same compound?
A: 82.5

Q: What about the cell viability [3] of the same compound?
A: 82.8

Q: And the cell viability [4]?
A: 72.2

Q: What about the cell viability [5] of the same compound?
A: 45 ± 2.3

Q: What about the cell viability [6] of the same compound?
A: 67.5

Q: What about the cell viability [7] of the same compound?
A: 40.3 ± 15

Q: What about the cell viability [8] of the same compound?
A: 92.4

Q: What about the cell viability [9] of the same compound?
A: 58.3 ± 5.8

Q: And the cell viability [10]?
A: 55.2

Q: And the cell viability [11]?
A: 47.7 ± 8.9

Q: What about the cell viability [12] of the same compound?
A: 67.4 ± 5.7

Q: What about the cell viability [13] of the same compound?
A: 112 ± 16

Q: Which cell viability [1] does the source give for CC(O)C(=O)O.CCOc1ccc2nc3cc(N)ccc3c(N)c2c1.O [Ethacridine lactate monohydrate] here?
A: 83.7

Q: And the cell viability [2]?
A: 95.6

Q: What about the cell viability [3] of the same compound?
A: 58.8

Q: What about the cell viability [4] of the same compound?
A: 68.3

Q: And the cell viability [5]?
A: 57.6 ± 15

Q: What about the cell viability [6] of the same compound?
A: 41.6

Q: And the cell viability [7]?
A: 24.4 ± 4.4

Q: What about the cell viability [8] of the same compound?
A: 36.3

Q: And the cell viability [9]?
A: 57.4 ± 17

Q: And the cell viability [11]?
A: 158 ± 32

Q: And the cell viability [12]?
A: 49.6 ± 8.4

Q: And the cell viability [13]?
A: 76.2 ± 3

Q: With Cl.OC(CNCC(O)C1CCc2cc(F)ccc2O1)C1CCc2cc(F)ccc2O1 (stereo not given) [Nebivolol] as the compound, how does the cell viability [1] read?
A: 91.1

Q: What about the cell viability [2] of the same compound?
A: 92.3

Q: And the cell viability [3]?
A: 91.5

Q: What about the cell viability [4] of the same compound?
A: 103

Q: And the cell viability [5]?
A: 75.3 ± 2.5

Q: What about the cell viability [6] of the same compound?
A: 87.2

Q: What about the cell viability [7] of the same compound?
A: 86.8 ± 8.1

Q: And the cell viability [8]?
A: 87.2

Q: And the cell viability [9]?
A: 94.2 ± 18

Q: What about the cell viability [10] of the same compound?
A: 64.9

Q: What about the cell viability [11] of the same compound?
A: 38.43 ± 0.34

Q: And the cell viability [12]?
A: 40.5 ± 9.2

Q: And the cell viability [13]?
A: 81 ± 2.3

Q: How did the cell viability [1] turn out when CCOc1cc2ncc(C#N)c(Nc3ccc(F)c(Cl)c3)c2cc1NC(=O)C=CCN(C)C [Pelitinib (EKB-569)] was run?
A: 98.5

Q: What about the cell viability [2] of the same compound?
A: 27

Q: And the cell viability [3]?
A: 31.4

Q: What about the cell viability [4] of the same compound?
A: 46.1

Q: And the cell viability [5]?
A: 30.5 ± 8.4

Q: What about the cell viability [6] of the same compound?
A: 60.7

Q: And the cell viability [7]?
A: 21.7 ± 4.1

Q: What about the cell viability [8] of the same compound?
A: 37.7

Q: What about the cell viability [9] of the same compound?
A: 34.2 ± 0.47

Q: And the cell viability [10]?
A: 37.9

Q: What about the cell viability [11] of the same compound?
A: 32.5 ± 1.5

Q: And the cell viability [12]?
A: 31.1 ± 17

Q: And the cell viability [13]?
A: 57.6 ± 12

Q: For CC(C)COc1ccc(CNC(=O)N(Cc2ccc(F)cc2)C2CCN(C)CC2)cc1 [Pimavanserin], which cell viability [1] is on record?
A: 93.5

Q: What about the cell viability [2] of the same compound?
A: 83.6

Q: What about the cell viability [3] of the same compound?
A: 103

Q: And the cell viability [4]?
A: 88

Q: What about the cell viability [5] of the same compound?
A: 98.1 ± 1.5

Q: What about the cell viability [6] of the same compound?
A: 111

Q: And the cell viability [7]?
A: 56.7 ± 18

Q: And the cell viability [8]?
A: 81

Q: And the cell viability [9]?
A: 171 ± 10

Q: What about the cell viability [10] of the same compound?
A: 87.3

Q: What about the cell viability [11] of the same compound?
A: 46.4 ± 3.1

Q: And the cell viability [12]?
A: 43.7 ± 2.7

Q: And the cell viability [13]?
A: 83.5 ± 3.7

Q: With COc1ncc(-c2ccc3nccc(-c4ccnnc4)c3c2)cc1NS(=O)(=O)c1ccc(F)cc1F as the compound, how does the cell viability [1] read?
A: 53

Q: And the cell viability [2]?
A: 23.2

Q: And the cell viability [3]?
A: 31.9

Q: And the cell viability [4]?
A: 48

Q: What about the cell viability [5] of the same compound?
A: 64.11 ± 0.34

Q: And the cell viability [6]?
A: 65.6

Q: And the cell viability [7]?
A: 26.64 ± 0.21

Q: What about the cell viability [8] of the same compound?
A: 70.3

Q: And the cell viability [10]?
A: 147

Q: And the cell viability [11]?
A: 43.4 ± 1

Q: And the cell viability [12]?
A: 49.7 ± 7.6

Q: And the cell viability [13]?
A: 42.9 ± 2.3

Q: Which cell viability [1] does the source give for CNCCC(Oc1cccc2ccccc12)c1cccs1.Cl (stereo not given) [Duloxetine HCl] here?
A: 85.4

Q: What about the cell viability [2] of the same compound?
A: 95.4

Q: What about the cell viability [3] of the same compound?
A: 91.1

Q: What about the cell viability [4] of the same compound?
A: 79.7

Q: And the cell viability [5]?
A: 87.3 ± 6.3

Q: What about the cell viability [6] of the same compound?
A: 106

Q: What about the cell viability [7] of the same compound?
A: 55.9 ± 34

Q: And the cell viability [8]?
A: 70.8

Q: And the cell viability [9]?
A: 112 ± 11

Q: And the cell viability [10]?
A: 66.6

Q: What about the cell viability [11] of the same compound?
A: 30.9 ± 1.8

Q: And the cell viability [12]?
A: 38.5 ± 0.71

Q: And the cell viability [13]?
A: 80.9 ± 9.8

Q: How did the cell viability [1] turn out when Cn1cnc2c(F)c(Nc3ccc(Br)cc3F)c(C(=O)NOCCO)cc21 was run?
A: 71.6

Q: And the cell viability [2]?
A: 59.9

Q: And the cell viability [3]?
A: 80.7

Q: And the cell viability [4]?
A: 69.9

Q: What about the cell viability [5] of the same compound?
A: 84.1 ± 12

Q: What about the cell viability [6] of the same compound?
A: 90.7

Q: And the cell viability [7]?
A: 65.6 ± 13

Q: And the cell viability [8]?
A: 76.4

Q: What about the cell viability [9] of the same compound?
A: 70.9 ± 7.1

Q: And the cell viability [10]?
A: 79.6

Q: What about the cell viability [11] of the same compound?
A: 59.8 ± 8.5

Q: And the cell viability [12]?
A: 55.2 ± 20

Q: What about the cell viability [13] of the same compound?
A: 106 ± 14

Q: Which results are given for COCCOC(=O)C1=C(C)NC(C)=C(C(=O)OCC=Cc2ccccc2)C1c1cccc([N+](=O)[O-])c1 (stereo not given) [Cilnidipine]?
A: cell viability [1]: 111; cell viability [2]: 95.4; cell viability [3]: 97.7; cell viability [4]: 103; cell viability [5]: 93.8 ± 25; cell viability [6]: 90.1; cell viability [7]: 81.4 ± 20; cell viability [8]: 81.7; cell viability [9]: 66.6 ± 38; cell viability [10]: 54.9; cell viability [11]: 84 ± 6.8; cell viability [12]: 41.1 ± 16; cell viability [13]: 68.7 ± 1.3
